Assay results taken from PubChem BioAssay AID1159580 (chemical genetic matrix, 2015).
About 2,000 (36%) of roughly 5,500 compounds were called active. Inconclusive results (about 18%) are left out. This is one part of the list. Unmarked numbers belong to inactive results. Cut-off read from the data, not from the text of the source: active = normalized growth mostly below about 0.91 (no sharp cut-off); inconclusive = no clear call, values can overlap the other calls; inactive = mostly above about 0.92.

Assay: chemical genetic growth profiling, strain panel (AID 1159580);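 note: tested at 20 µM; growth read once vehicle control cultures reached saturation at 30 °C; 1 = growth at the plate median or of vehicle wells; lower values mean less growth of the strain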
Settings: S. cerevisiae deletion strains, growth OD
[1] = locus YAL013W, strain DEP1, active compounds read low
[2] = locus YAL040C, strain CLN3, active compounds read low
[3] = locus YER002W, strain NOP16, active compounds read low
[4] = locus YMR263W, strain SAP30, active compounds read low
[5] = locus YNL175C, strain NOP13, active compounds read low
[6] = locus YNL197C, strain WHI3, active compounds read low
[7] = locus YNL224C, strain SQS1, active compounds read low
[8] = locus YOR083W, strain WHI5 (second series), active compounds read low
[9] = locus YPL241C, strain CIN2, active compounds read low
[10] = locus YGR078C, strain PAC10, active compounds read low
[11] = locus YJR075W, strain HOC1, active compounds read low
[12] = locus YNL153C, strain GIM3, active compounds read low
[13] = locus YNL322C, strain KRE1, active compounds read low
[14] = locus YDL101C, strain DUN1, active compounds read low
[15] = locus YHR030C, strain SLT2, active compounds read low

CN1CCCC1CCOC(C)(c1ccccc1)c1ccc(Cl)cc1 (stereo not given)
normalized growth [1]: 0.981
normalized growth [2]: 0.986
normalized growth (locus YCL061C, strain MRC1 (second series), active compounds read low): 0.982
normalized growth (locus YDR363W, strain ESC2, active compounds read low): 0.983
normalized growth [3]: 1
normalized growth (locus YGR229C, strain SMI1, active compounds read low): 0.714 (active)
normalized growth [4]: 0.955
normalized growth [5]: 0.995
normalized growth [6]: 1.03
normalized growth [7]: 1.01
normalized growth [8]: 0.986
normalized growth [9]: 0.996

Brc1ccc([C@H]2CN3CCSC3=N2)cc1
normalized growth [2]: 1.01
normalized growth [3]: 1.03
normalized growth [10]: 1.02
normalized growth [11]: 0.983
normalized growth [12]: 0.997
normalized growth [5]: 1.01
normalized growth [6]: 1.01
normalized growth [7]: 1.01
normalized growth [13]: 0.997
normalized growth [8]: 1.02

Clc1cc(Cl)cc(C=NCc2ccccc2)c1
normalized growth (locus YAR019C, strain CDC15, active compounds read low): 0.958
normalized growth (locus YBL105C, strain PKC1, active compounds read low): 0.946
normalized growth (locus YBR135W, strain CKS1, active compounds read low): 0.961
normalized growth (locus YBR136W, strain MEC1, active compounds read low): 0.957
normalized growth (locus YBR160W, strain CDC28, active compounds read low): 0.955
normalized growth (locus YDL017W, strain CDC7, active compounds read low): 0.951
normalized growth (locus YDL028C, strain MPS1, active compounds read low): 0.958
normalized growth [14]: 0.964
normalized growth (locus YDL108W, strain KIN28, active compounds read low): 0.964
normalized growth (locus YDL132W, strain cdc53, active compounds read low): 0.959
normalized growth (locus YDL214C, strain PRR2, active compounds read low): 0.665 (active)
normalized growth (locus YDR052C, strain DBF4, active compounds read low): 0.957
normalized growth (locus YDR054C, strain cdc34, active compounds read low): 0.95
normalized growth (locus YDR226W, strain ADK1, active compounds read low): 0.957
normalized growth (locus YDR477W, strain SNF1, active compounds read low): 0.621 (active)
normalized growth (locus YER123W, strain YCK3, active compounds read low): 0.364 (active)
normalized growth (locus YER133W, strain GLC7, active compounds read low): 0.625 (active)
normalized growth (locus YFL009W, strain cdc4, active compounds read low): 0.961
normalized growth (locus YFL029C, strain CAK1, active compounds read low): 0.961
normalized growth (locus YFR003C, strain YPI1, active compounds read low): 0.95
normalized growth (locus YFR019W, strain FAB1, active compounds read low): 0.501 (active)
normalized growth (locus YFR028C, strain CDC14, active compounds read low): 0.967
normalized growth (locus YGR040W, strain KSS1, active compounds read low): 0.681 (active)
normalized growth (locus YGR052W, strain FMP48, active compounds read low): 0.627
normalized growth (locus YGR092W, strain DBF2, active compounds read low): 0.222 (active)
normalized growth [15]: 0.322 (active)
normalized growth (locus YHR079C, strain IRE1, active compounds read low): 0.27 (active)
normalized growth (locus YHR082C, strain KSP1, active compounds read low): 0.616
normalized growth (locus YHR205W, strain SCH9, active compounds read low): 0.621
normalized growth (locus YIL147C, strain SLN1, active compounds read low): 0.947
normalized growth (locus YJL095W, strain BCK1, active compounds read low): 0.375 (active)
normalized growth (locus YJL128C, strain PBS2, active compounds read low): 0.93
normalized growth (locus YJL157C, strain FAR1, active compounds read low): 0.458 (active)
normalized growth (locus YJR016C, strain ILV3, active compounds read low): 0.961
normalized growth (locus YJR066W, strain TOR1 (second series), active compounds read low): 0.585 (active)
normalized growth (locus YJR066W, strain TOR1, active compounds read low): 0.433 (active)
normalized growth (locus YKL048C, strain ELM1, active compounds read low): 0.722 (active)
normalized growth (locus YKL067W, strain YNK1, active compounds read low): 0.58 (active)
normalized growth (locus YKL101W, strain HSL1, active compounds read low): 0.692 (active)
normalized growth (locus YKL193C, strain SDS22, active compounds read low): 0.956
normalized growth (locus YKL203C, strain TOR2, active compounds read low): 0.691 (active)
normalized growth (locus YLR113W, strain HOG1, active compounds read low): 0.375 (active)
normalized growth (locus YLR133W, strain CKI1, active compounds read low): 0.525 (active)
normalized growth (locus YLR403W, strain SFP1, active compounds read low): 0.479 (active)
normalized growth (locus YML070W, strain DAK1, active compounds read low): 0.428 (active)
normalized growth (locus YMR001C, strain CDC5, active compounds read low): 0.947
normalized growth (locus YMR205C, strain PFK2 (second series), active compounds read low): 0.652 (active)
normalized growth (locus YMR277W, strain FCP1, active compounds read low): 0.966
normalized growth (locus YNL006W, strain LST8, active compounds read low): 0.95
normalized growth (locus YNL020C, strain ARK1, active compounds read low): 0.452 (active)
normalized growth (locus YNL161W, strain CBK1, active compounds read low): 0.95
normalized growth (locus YNL183C, strain NPR1, active compounds read low): 0.549 (active)
normalized growth (locus YNL207W, strain RIO2, active compounds read low): 0.963
normalized growth (locus YNL222W, strain SSU72, active compounds read low): 0.963
normalized growth (locus YNL307C, strain MCK1 (second series), active compounds read low): 0.489 (active)
normalized growth (locus YOL078W, strain AVO1, active compounds read low): 0.965
normalized growth (locus YOL136C, strain PFK27, active compounds read low): 0.328 (active)
normalized growth (locus YOR061W, strain CKA2, active compounds read low): 0.441 (active)
normalized growth (locus YOR119C, strain RIO1, active compounds read low): 0.744
normalized growth (locus YOR231W, strain MKK1, active compounds read low): 0.364 (active)
normalized growth (locus YOR329C, strain SCD5, active compounds read low): 0.946
normalized growth (locus YPL031C, strain PHO85, active compounds read low): 0.589 (active)
normalized growth (locus YPL153C, strain RAD53, active compounds read low): 0.534 (active)
normalized growth (locus YPL204W, strain HRR25, active compounds read low): 0.489 (active)
normalized growth (locus YPL209C, strain IPL1, active compounds read low): 0.957
normalized growth (locus YPL256C, strain CLN2, active compounds read low): 0.303 (active)
normalized growth (locus YPR025C, strain CCL1, active compounds read low): 0.953
normalized growth (locus YPR106W, strain ISR1, active compounds read low): 0.959
normalized growth (locus YPR111W, strain DBF20, active compounds read low): 0.957
normalized growth (strain NNK1, active compounds read low): 0.959
normalized growth (strain TSCII, active compounds read low): 0.954

Brc1cccc(C=NCc2ccccc2)c1
normalized growth [1]: 0.87 (active)
normalized growth (locus YBR229C, strain ROT2, active compounds read low): 0.843 (active)
normalized growth [14]: 0.888 (active)
normalized growth (locus YDL134C, strain PPH21, active compounds read low): 0.765 (active)
normalized growth (locus YDR150W, strain NUM1, active compounds read low): 0.932
normalized growth (locus YEL061C, strain CIN8, active compounds read low): 0.621 (active)
normalized growth [10]: 0.847 (active)
normalized growth [15]: 0.198 (active)
normalized growth (locus YHR087W, strain rtc3, active compounds read low): 0.788 (active)
normalized growth (locus YJL187C, strain SWE1, active compounds read low): 0.848 (active)
normalized growth (locus YJR043C, strain POL32, active compounds read low): 0.954
normalized growth [11]: 0.719 (active)
normalized growth (locus YLR039C, strain RIC1, active compounds read low): 0.242 (active)
normalized growth (locus YLR058C, strain SHM2 (second series), active compounds read low): 0.961
normalized growth (locus YLR085C, strain ARP6, active compounds read low): 0.333 (active)
normalized growth (locus YLR262C, strain YPT6, active compounds read low): 0.23 (active)
normalized growth (locus YML094W, strain GIM5, active compounds read low): 0.656 (active)
normalized growth (locus YMR219W, strain ESC1, active compounds read low): 0.92 (active)
normalized growth [4]: 0.883 (active)
normalized growth (locus YNL128W, strain TEP1, active compounds read low): 0.829 (active)
normalized growth [12]: 0.921 (active)
normalized growth (locus YNL298W, strain CLA4 (second series), active compounds read low): 0.664 (active)
normalized growth [13]: 0.983
normalized growth (locus YNR030W, strain Alg12, active compounds read low): 0.761 (active)
normalized growth (locus YPL055C, strain LGE1, active compounds read low): 0.825
normalized growth [9]: 0.663 (active)
normalized growth (locus YPR135W, strain CTF4, active compounds read low): 0.366 (active)
